# PubChem BioAssay (EPA / NIEHS)
# Results filed as inconclusive are left out. The source made the active and inactive calls. How the source made its calls: active means hit-call score of the fitted dose curve at least 0.9, where 1 is the maximum; inconclusive means response in the unintended direction; inactive means score below 0.9.
# Biological target: Oxysterols receptor LXR-beta (Homo sapiens) (UniProt P55055)
# Assay: ATG_LXRb_TRANS: Attagene TRANS-FACTORIAL HepG2 Assay for human Liver X Receptor beta (LXRb) (AID 2282981)
# Conditions: HepG2 Attagene TRANS GAL4-LXRb reporter, mRNA
# Description: ATG_TRANS is a cell-based, multiplexed-readout assay that uses HepG2, a human liver cell line, with measurements taken at 24 hours after chemical dosing in a 24-well plate.ATG_LXRb_TRANS is one of 30 assay component(s) measured or calculated from the ATG_TRANS assay. It is designed to make measurements of mRNA induction, a form of inducible reporter, as detected with fluorescence intensity signals by Reverse transcription polymerase chain reaction (RT-PCR) and Capillary electrophoresis technology.Data from the assay component ATG_LXRb_TRANS was analyzed into 1 assay endpoint. This assay endpoint, ATG_LXRb_TRANS, was analyzed in the positive analysis fitting direction relative to DMSO as the negative control and baseline of activity. Using a type of inducible reporter, measures of mRNA for gain-of-signal activity can be used to understand the reporter gene at the transcription factor-level as they relate to the gene NR1H2. Furthermore, this assay endpoint can be referred to as a primary readout, because this assay has produced multiple assay endpoints where this one serves a reporter gene function. To generalize the intended target to other relatable targets, this assay endpoint is annotated to the nuclear receptor intended target family, where the subfamily is non-steroidal.
# Human liver HepG2 cells are transiently transfected with multiple reporter transcription units (MRTUs) in 6-well plates using FuGene 6 reagent (Roche; 3 ml FuGene/1 mg DNA). The MRTU constructs are regulated by a cis-regulating element (promoter). […] A major difference between the CIS and TRANS system is that in CIS activities of endogenous TFs are measured, whereas the TRANS assay evaluates changes in activities of exogenous, chimeric NR-Gal4 proteins. […] At the end of 24 hour incubation, total RNA was isolated using TriZol reagent (Invitrogen). The isolated RNA is then reverse-transcribed using oligo(dT) primer and Mo-MLV reverse transcriptase (Invitrogen) with DNAse I (Ambion) treatment for 30 min. The one-tenth of the produced cDNA was amplified by PCR using Taq DNA polymerase (Invitrogen) and two reporter sequence-specific primers. The PCR products were fluorescently labeled by primer extension with 6-arboxyfluorescein (6-FAM) 5'-labeled reporter sequence-specific primer (2 min at 95 C, 20 s at 68 C and 10 min at 72 C) and these products were digested with 5U of HpaI (New England Biolabs) for 2h at 37 C. The fragments were purified using Qiaquick PCR columns (Qiagen), analyzed on an ABI 3130xL genetic analyzer (Applied Biosystems) with peak positions identified by using a set of X-rhodamine (ROX)-labeled MapMarker1000 molecular weight standards (BioVentures). The raw capillary electrophoresis data was processed using Attagraph software (Attagene).
# Chain of Oxysterols receptor LXR-beta (Homo sapiens) (P55055 whole entry, looked up): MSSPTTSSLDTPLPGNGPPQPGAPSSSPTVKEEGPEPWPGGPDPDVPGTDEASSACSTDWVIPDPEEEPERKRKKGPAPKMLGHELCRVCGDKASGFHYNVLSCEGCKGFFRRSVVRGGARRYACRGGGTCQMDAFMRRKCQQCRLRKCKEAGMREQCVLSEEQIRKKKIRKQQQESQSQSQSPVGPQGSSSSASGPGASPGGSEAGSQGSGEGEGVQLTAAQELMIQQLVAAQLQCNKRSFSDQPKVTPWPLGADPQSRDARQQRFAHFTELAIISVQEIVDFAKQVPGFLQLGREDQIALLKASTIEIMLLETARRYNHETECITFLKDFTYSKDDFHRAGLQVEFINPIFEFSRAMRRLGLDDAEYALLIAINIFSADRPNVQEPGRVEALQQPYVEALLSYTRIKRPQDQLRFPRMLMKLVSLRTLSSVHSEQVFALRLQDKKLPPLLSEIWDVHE
row,Structure (SMILES),outcome
1,C=CC(=O)NC(C)(C)CC(C)=O,inactive
2,ClCc1ccccc1CCl,inactive
3,Nc1ccc(-c2ccccc2)cc1,inactive
4,O=C(Cl)OCCOCCOC(=O)Cl,inactive
5,O=C=Nc1ccc(Cl)cc1,inactive
6,Cc1cc(C)cc(C)c1,inactive
7,CC(C)(C)c1ccccc1O,inactive
8,CCCCCCCCCCCCCl,inactive
9,CNC(=O)CSP(=O)(OC)OC,inactive
10,Fc1cccc(Cl)c1CCl,inactive
11,C=C(C)C(=O)OCCCCOC(=O)C(=C)C,inactive
12,Oc1c(Cl)cc(Cl)cc1Cl,inactive
13,CCOC(=O)OC1=C(c2cc(C)ccc2C)C(=O)NC12CCC(OC)CC2 (stereo not given),inactive
14,Nc1cccnc1,inactive
15,OCCN(CCO)CCO,inactive
16,Cc1cc(C(C)(C)c2ccc(O)c(C)c2)ccc1O,inactive
17,C#C[C@]1(O)CC[C@H]2[C@@H]3CCC4=CC(=O)CC[C@]4(C)[C@H]3CC[C@@]21C,inactive
18,CN(C)c1ccc(N=O)cc1,inactive
19,Oc1cc(Cl)c(Cl)cc1Cl,inactive
20,NNCCO,inactive

row,Structure (SMILES),outcome
1,CC(C)C(C)(N)C#N (stereo not given),inactive
2,COC(F)(C(F)(F)C(F)(F)F)C(F)(C(F)(F)F)C(F)(F)F (stereo not given),inactive
3,COCC(=O)N(c1c(C)cccc1C)[C@H](C)C(=O)OC,inactive
4,C=C(C)[C@@H]1CC=C(C=O)CC1,inactive
5,CCCCN(CCCC)C(=S)[S-].CCCCN(CCCC)C(=S)[S-].[Ni+2],inactive
6,OC[P+](CO)(CO)CO,inactive
7,CN(C)[C@@H]1C(=O)C(C(N)=O)=C(O)[C@@]2(O)C(=O)C3=C(O)c4c(O)ccc(Cl)c4[C@@](C)(O)[C@H]3C[C@@H]12,inactive
8,Nc1c(Oc2ccccc2)cc(O)c2c1C(=O)c1ccccc1C2=O,inactive
9,COc1ccc(N)cc1,inactive
11,CNC(=O)N(C)c1nc2ccccc2s1,inactive
12,CCOc1cc(C=O)ccc1O,inactive
13,CCN(CC)C(=O)C(Cl)=C(C)OP(=O)(OC)OC,inactive
14,Oc1ccc(Cc2ccc(O)cc2)cc1,inactive
15,CC(C)O.CC(C)O.OCCN(CCO)CCO.OCCN(CCO)CCO.[Ti],inactive
16,Nc1nc(=S)[nH][nH]1,inactive
17,NC(=O)c1ccc(N)nc1,inactive
18,OC(Cc1ccccc1Cl)(Cn1cncn1)C1(Cl)CC1 (stereo not given),inactive
19,CN(N=O)C(N)=O,inactive
20,[F][Sn]([c]1ccccc1)([c]1ccccc1)[c]1ccccc1,inactive
